High-throughput results (PubChem BioAssay)
SIRT5 inh = blocks human SIRT5 desuccinylation of peptide; AID 652115; Purified SirT5, succinyl-peptide AMC, trypsin-coupled fluorescence; Q9NXA8; 1.1% of 330,000 active; inhibition, % at 15 µM; in the data active = inhibition above about 15%; inconclusive = no clear call, values can overlap the other calls
Target sequence (Q9NXA8 whole entry, looked up): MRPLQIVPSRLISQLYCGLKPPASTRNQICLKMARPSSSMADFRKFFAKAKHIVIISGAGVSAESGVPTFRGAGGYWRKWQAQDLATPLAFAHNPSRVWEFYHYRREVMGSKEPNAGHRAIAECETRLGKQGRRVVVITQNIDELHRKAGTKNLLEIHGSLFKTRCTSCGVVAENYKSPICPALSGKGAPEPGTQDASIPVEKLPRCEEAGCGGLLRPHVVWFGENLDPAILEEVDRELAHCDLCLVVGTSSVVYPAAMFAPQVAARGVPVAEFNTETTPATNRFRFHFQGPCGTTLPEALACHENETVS
LGR2 antag = blocks bursicon-induced cAMP signaling via Drosophila LGR2; HEK293 LGR2, CRE-luciferase, bursicon-stimulated, 4 h; inhibition, % at 9.99 µM; 0.35% of 380,000 active; AID 720647;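 active = drop in luminescence signal, shown as inhibition above about 50% in the replicate tests, limit read from the data, passing the limit was not always enough; inconclusive = probably only some replicates passing the limit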;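 note: agonist challenge used bursicon conditioned medium at about half maximal strength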
PGC1a acetyl inh = PGC1a acetylation modulation, inhibitor mode; 0.17% of 350,000 active; inhibition, % at 15.6 µM; U2OS PGC1a acetylation, AlphaScreen anti-acetyl-lysine; with virally co-expressed GCN5 acetyltransferase; AID 651687;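 active = every replicate shows inhibition of at least 40%; inconclusive = mean inhibition at least 40% but some replicate below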
rRNA inh HTS = inhibitors of bacterial rRNA selective over humanized ribosomes. 1.6% of 350,000 active. GFP signal change (wild-type ribosome), % (test concentration not listed). AID 720706. E. coli WT GFP vs humanized-ribosome RFP mutants, fluorescence, 24 h; active compounds read low; DMSO median 0, no signal -100;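 active = significant combined selectivity score with lowered wild-type GFP, culture density cut under 30%, mutant RFP and density less affected; inactive = any of these conditions unmet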
EWS-Fli inh = blocks EWS/Fli oncoprotein-driven transcription | 0.67% of 350,000 active | A673 NR0B1-luciferase reporter, viability-normalised | inhibition, % at 12.6 µM | AID 651661;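 active = mean inhibition of at least 50% after viability correction, with every replicate also passing that limit; inconclusive = mean reaches 50% but only one of two replicates passes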;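 note: firefly luciferase signal divided by Alamar Blue viability fluorescence both relative to DMSO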
PAX8 reporter = lowers PAX8-driven luciferase in RMG-I cells; inhibition, % at 12.6 µM; 1.2% of 360,000 active; RMG-I TPO-luciferase reporter, SteadyGlo, 24 h; AID 652154;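 active = mean replicate inhibition at least 60% with every replicate also reaching 60%; inconclusive = only one of the two criteria is met; inactive = mean below 60% and not all replicates reaching 60%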;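 note: luciferase light reporting Pax8 driven TPO promoter activity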
Each line names hits and unclear results; the compound was inactive in the other large screens. Only some compounds are listed: those with a hit (about 3.4% of all), similar ones and a draw of the others.

COc1cccc(NC(=O)N[C@H]2C=C[C@@H](CC(=O)Nc3ccc(-c4ccccc4)cc3)O[C@H]2CO)c1	none (no result: EWS-Fli inh, PAX8 reporter)
CO[C@H]1CN(C)C(=O)c2cc(NC(C)=O)ccc2OC[C@H](C)N(Cc2ccccc2C(=O)O)C[C@@H]1C	none
Cc1cccc(C)c1NC(=O)c1cccc(C(=O)Nc2c(C)cccc2C)n1	rRNA inh HTS -25
CC1CCCN(C(=O)Cc2cn(Cc3cccc(Cl)c3)c3ccccc23)C1 (stereo not drawn)	PAX8 reporter 64 (no result: PGC1a acetyl inh)
CCC(=O)N(C)C[C@@H]1Oc2cc(C#CC3CCCC3)ccc2S(=O)(=O)N([C@H](C)CO)C[C@@H]1C	none (no result: PAX8 reporter)
COC(=O)N(C)C[C@H]1OCc2ccccc2-c2c(n(C)c3ccccc23)C(=O)N([C@@H](C)CO)C[C@@H]1C	SIRT5 inh 18.3 (no result: PAX8 reporter)
Cc1cc(C)cc(NC(=O)C2CC(=O)n3ncnc3N2)c1 (stereo not drawn)	none
CCN(CC)S(=O)(=O)c1cc([N+](=O)[O-])ccc1NNC(=O)Nc1ccc(Cl)c(Cl)c1	PAX8 reporter 89 (no result: SIRT5 inh, LGR2 antag, PGC1a acetyl inh, rRNA inh HTS, EWS-Fli inh)
CN(C)CC(=O)N[C@H]1C=C[C@H](CC(=O)O)O[C@@H]1CO	none (no result: PGC1a acetyl inh, PAX8 reporter)
COc1ccc(S(=O)(=O)Nc2ccc3c(c2)C(=O)N([C@H](C)CO)C[C@@H](C)[C@H](CN(C)Cc2ccc(Oc4ccccc4)cc2)O3)cc1	SIRT5 inh 22
O=C(C[C@@H]1C[C@H]2c3cc(NC(=O)NC4CCCCC4)ccc3O[C@H]2[C@H](CO)O1)NCc1cccnc1	none
CCCCOC(=O)C1CN(c2ccccc2)N=C1C(C)=O (stereo not drawn)	rRNA inh HTS -32.5
CC1(c2nnc(-c3ccccc3)o2)CC(c2c(Cl)cccc2Cl)=NO1 (stereo not drawn)	rRNA inh HTS -28.6
O=C(C[C@H]1C[C@@H]2c3cc(NC(=O)Nc4ccccc4F)ccc3O[C@@H]2[C@H](CO)O1)NCc1ccncc1	none
CC(C)CC#Cc1ccc([C@H]2[C@H](CO)N3C(=O)CN(S(C)(=O)=O)C[C@@H]23)cc1	none (no result: SIRT5 inh, LGR2 antag, PGC1a acetyl inh, EWS-Fli inh, PAX8 reporter)
CC(=O)N1[C@H](C(=O)NC2Cc3ccccc3C2)[C@@H](CO)[C@@H]2Cn3c(ccc(-c4ccncc4)c3=O)[C@@H]21	none (no result: PGC1a acetyl inh, PAX8 reporter)
CCOc1ccc(N(CC(=O)Nc2ccccc2OCC)S(=O)(=O)c2c(C)noc2C)cc1	PAX8 reporter 80
CN(C)C(=O)C[C@H]1CC[C@@H](NC(=O)NC2CCCC2)[C@@H](CO)O1	none
COCCNC(=O)C[C@H]1CC[C@@H]2[C@H](COc3ccc(NC(=O)C4CCCC4)cc3C(=O)N2C)O1	none
Cc1ccc(S(=O)(=O)NC(=O)C2(C)CCN2C(=O)CCc2ccc(Cl)cc2Cl)cc1 (stereo not drawn)	none
Cc1ccccc1OCC(O)CNC1CCC(NCC(O)COc2ccccc2C)CC1 (stereo not drawn)	EWS-Fli inh 69, PAX8 reporter 114
COc1ccc(S(=O)(=O)N(C)C[C@H]2OCc3ccccc3-c3c(n(C)c4ccccc34)C(=O)N([C@H](C)CO)C[C@@H]2C)cc1	none (no result: PAX8 reporter)
Cc1ccc(NC(=O)CCC(=O)N/N=C/c2ccc(O)cc2O)cc1	rRNA inh HTS -12.2 (no result: PGC1a acetyl inh)
COc1ccc(CCNC(=O)c2nc(-c3cccs3)no2)cc1OC	rRNA inh HTS -22 (no result: PGC1a acetyl inh)
CC(/C=C1\SC(=S)N(NC(=O)c2ccc(O)cc2)C1=O)=C\c1ccccc1	rRNA inh HTS -25 (no result: PGC1a acetyl inh)
CCCCCCN(C(=O)CCCCCN1C(=O)NC(c2ccc(-c3ccccc3)cc2)C(C(=O)OCc2ccccc2)=C1C)C(C(=O)NCCCC)c1ccccc1 (stereo not drawn)	none (no result: SIRT5 inh, PGC1a acetyl inh)
COc1ccc(C#Cc2ccc([C@@H]3[C@@H](CO)N4C(=O)CN(C(=O)c5cccnc5)C[C@@H]34)cc2)cc1	none
CC[N+]1(C)CCC(O)(/C=C/c2ccccc2)C(C(=O)/C=C/c2ccccc2)C1 (stereo not drawn)	PAX8 reporter 67.5
CCOC(=O)c1cnc2ccc(OCC)cc2c1NCCN1CCOCC1	none
COc1ccc(S(=O)(=O)Nc2ccc3c(c2)C(=O)N([C@@H](C)CO)C[C@@H](C)[C@H](CN(C)Cc2ccc(Oc4ccccc4)cc2)O3)cc1	SIRT5 inh 25
Cc1cccc(NC(=O)Nc2ccc3c(c2)C(=O)N(C)[C@@H]2CC[C@H](CC(=O)O)O[C@H]2CO3)c1	none
O=C(Nc1cccc(F)c1)N1CC(=O)N2[C@@H](CO)[C@@H](c3ccc(C#CCC4CCCC4)cc3)[C@@H]2C1	none
C[C@@H]1CN([C@@H](C)CO)C(=O)c2c(c3ccccc3n2C)-c2ccccc2CO[C@H]1CN(C)Cc1ccc(Oc2ccccc2)cc1	none (no result: PAX8 reporter)
O=C(CNC(=O)C(c1ccccc1)c1ccccc1)N/N=C/c1ccc(O)cc1O	rRNA inh HTS -19.9 (no result: PGC1a acetyl inh)
C[C@@H]1CN([C@@H](C)CO)C(=O)Cc2cc(N(C)C)ccc2O[C@H]1CN(C)S(=O)(=O)c1cccs1	none
CCCN1C[C@H](C)[C@H](OC)CN(C)C(=O)c2ccc(NC(=O)C3CCOCC3)cc2OC[C@@H]1C	none
O=C(C[C@@H]1CC[C@@H]2[C@H](COC[C@H](O)CN2Cc2ccc(Oc3ccccc3)cc2)O1)N1CCCCC1	none
C[C@H](CO)N1C[C@H](C)[C@H](CN(C)C)Oc2cc(C#Cc3ccncc3)ccc2S1(=O)=O	none (no result: PAX8 reporter)
COc1ccc(NC(=O)Nc2ccc3c(c2)C(=O)N([C@H](C)CO)C[C@H](C)[C@@H](CN(C)S(=O)(=O)c2c(C)noc2C)OCCCC[C@H](C)O3)cc1	none (no result: SIRT5 inh)
O=C(c1cccs1)c1sccc1Cc1ccccc1	rRNA inh HTS -15.9 (no result: SIRT5 inh)
Cc1cccc(NC(=O)Cn2nnc(-c3cccs3)n2)c1C	SIRT5 inh 24.7 (no result: PGC1a acetyl inh, EWS-Fli inh, PAX8 reporter)
Cc1[nH]n(-c2cccc(Cl)c2)c(=O)c1C=NCC(C)C	rRNA inh HTS -20.9
Cc1cccc(-c2nnc(-c3ccc4ccccc4c3)o2)c1	LGR2 antag 52.4 (no result: SIRT5 inh)
Cc1ccc(S(=O)(=O)N(C)C[C@@H]2OCCCC[C@H](C)Oc3ccc(NC(=O)Nc4ccc(C(F)(F)F)cc4)cc3C(=O)N([C@H](C)CO)C[C@H]2C)cc1	PAX8 reporter 61.4
Oc1cccc2cc(Nc3ccccc3)cnc12	PAX8 reporter 93.9
CC(=O)N1CCN(c2ccccc2NC(=O)c2ccc(Br)o2)CC1	SIRT5 inh 27 (no result: PGC1a acetyl inh)
C[C@H]1CN([C@@H](C)CO)C(=O)c2c(c3ccccc3n2C)-c2ccccc2CO[C@H]1CN(C)S(=O)(=O)c1ccc([N+](=O)[O-])cc1	PAX8 reporter 91
CCCN1[C@@H]2c3ccc(-c4ccccc4F)c(=O)n3C[C@@H]2[C@@H](CO)[C@@H]1C(=O)N1CCCCC1	none (no result: PGC1a acetyl inh)
Cc1noc(/C=C/N(C)C)c1S(=O)(=O)N(C)CC(=O)NC1CCCCC1	PGC1a acetyl inh 43.2 (no result: SIRT5 inh, LGR2 antag, rRNA inh HTS, EWS-Fli inh, PAX8 reporter)
CC1CN(C(=O)Nc2ccc(Br)cc2Cl)CC(C)O1 (stereo not drawn)	SIRT5 inh 66.5 (no result: PGC1a acetyl inh)
O=C(/C=C/c1ccccc1)CC(O)(c1ccccc1)C(F)(F)C(F)F (stereo not drawn)	LGR2 antag inconclusive, PGC1a acetyl inh inconclusive, rRNA inh HTS -32, EWS-Fli inh 66 (no result: PAX8 reporter)
COc1ccc(NC(=O)C2(C)Cc3c(-c4ccc5c(c4)OCO5)ccnc3O2)cn1 (stereo not drawn)	EWS-Fli inh 64.2 (no result: SIRT5 inh)
Brc1cccc(Nc2nc(-c3cccnc3)cs2)c1	none
Cc1ccc(-c2ccc3c(c2)O[C@H](CN(C)CC2CC2)[C@H](C)CN([C@H](C)CO)S3(=O)=O)cc1	none (no result: PAX8 reporter)
